Holding throughout (test): NCI-60 one-dose screen, 48 h (100 = growth as untreated, 0 = no growth, -100 = all killed)
Settings in all cases: 10 µM unless noted

Experiment [1] relates to SR leukemia.
Experiment [2] deals with RPMI-8226 leukemia.
Experiment [3] concerns OVCAR-8 ovarian.
Experiment [4] relates to OVCAR-5 ovarian.
In experiment [5] the test system is OVCAR-4 ovarian.
In experiment [6] the test system is SK-OV-3 ovarian.
Experiment [7] relates to IGROV1 ovarian.
Experiment [8] concerns OVCAR-3 ovarian.
Experiment [9] relates to HS 578T breast.
Experiment [10] deals with NCI/ADR-RES ovarian.
The test system of experiment [11] is T-47D breast.
Experiment [12] deals with BT-549 breast.
For experiment [13], the system named is MDA-MB-435 melanoma.
In experiment [14] the test system is SW-620 colon.
For experiment [15], the system named is MCF7 breast.
The test system of experiment [16] is HCT-116 colon.
The test system of experiment [17] is KM12 colon.
Experiment [18] deals with HCC-2998 colon.

Compounds without any hit were thinned out: in the full panel of roughly 83,000, 20% have a hit.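 A percent growth of 40 corresponds to 60% growth inhibition; 0 means no net growth; -100 means all cells died. Active threshold: below 10.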 A number with no mark means an inactive call. Calls of active or inactive are those of the source.

With `COc1ccc(Cn2cc3c(c2-c2cc(OC)c(OC)c(OC)c2)CCCc2cnoc2-3)cc1N`, the growth in [1] is 18%; in [2] it was 19.9%; in experiment [3], 47.3%; in [4], 38.2%; in experiment [5], 80.9%; in [6] it was 65.6%. Besides, the growth in experiment [7] is 35.2%; in [8], 7.33% (active); in [9], 13%; in experiment [10], 15.5%; in experiment [11], 51.5%; in experiment [12], 68.2%. Moreover, the growth in experiment [13] was -45.3% (active); in experiment [14] it was 29.6%; in [15], 15.2%; in experiment [16] it was 24.1%; in [17], 26.1%.
As for `Oc1ccc(-c2nnc(SCc3ccc(O)c4ncccc34)n2-c2ccccc2)cc1`, the growth in experiment [1] was 37.3%; in experiment [2], 15.5%; in experiment [3] it was 10.1%; in experiment [4] it was 34.6%; in experiment [5], 10.2%; in [6], 18.7%. In addition, the growth is 8.1% (active) in experiment [7]; 3.67% (active) in experiment [8]; 39.8% in [9]; 8.08% (active) in experiment [10]; 14.8% in [11]; 26.9% in experiment [12]. Also, the growth was 21.5% in experiment [13]; 16.4% in [14]; 2.53% (active) in experiment [15]; 12.7% in experiment [16]; 27.3% in experiment [18]; 17.3% in [17].
Turning to `O=c1c2c(O)cccc2oc2c3c(cc(O)c12)O[C@H]1OC=C[C@@H]31`, the growth in experiment [1] was 42.6%; in experiment [2], 93.7%; in experiment [3] it was 87.8%; in [4] it was 110%; in [5], 94.5%; in experiment [6], 78.9%. The growth is 77.4% in experiment [7]; 106% in experiment [8]; 94.9% in experiment [9]; 87.9% in [10]; 57.4% in experiment [11]; 95.2% in experiment [12]. In addition, the growth in [13] is 83.3%; in [14] it was 78.1%; in experiment [15], 8.3% (active); in experiment [16], 86.6%; in experiment [17], 82.4%.
With `CCOP(=O)(OCC)OC[C@]12CCC(C)(C)C[C@H]1C1=CC[C@@H]3[C@@]4(C)C/C(=C\c5cccnc5)[C@H](OP(=O)(OCC)OCC)C(C)(C)[C@@H]4CC[C@@]3(C)[C@]1(C)CC2`, the growth in experiment [1] is 3.36% (active); in experiment [2], -10.3% (active); in experiment [3] it was 28.9%; in experiment [4], 50.1%; in [5] it was 27.6%; in experiment [6], 34.8%. The growth in experiment [7] is 42.6%; in experiment [8], 28.5%; in [9] it was 61.1%; in [10] it was 52.3%; in [11], 16.1%; in [12], 33.4%. Also, the growth was 31.2% in experiment [13]; 25.9% in experiment [14]; 6.1% (active) in [15]; 11.1% in experiment [16]; 23.6% in experiment [17].
For `NS(=O)(=O)c1ccc(Nc2nc(N/N=C/c3ccc(F)cc3)nc(Nc3ccccc3)n2)cc1`, the growth in experiment [1] was 57.7%; in [2] it was 50.6%; in experiment [3] it was 29.4%; in experiment [4], 75.3%; in [5], 55.5%; in experiment [6], 71.2%. Besides, the growth in experiment [7] is 43.5%; in [8], 30.4%; in [9] it was 40.6%; in experiment [10] it was 95.6%; in experiment [11] it was 20.7%; in experiment [12], 67.2%. Further, the growth is 53.5% in experiment [13]; 75.7% in [14]; 28.6% in [15]; 44.7% in [16]; 30.9% in [17].
For the compound `C=C(C)C(=O)O[C@H]1C[C@@]2(C)OC(=CC2=O)/C(C)=C\[C@H]2OC(=O)C(=C)[C@H]12`, the growth is -19.6% (active) in experiment [1]; -15.3% (active) in experiment [2]; 4.8% (active) in experiment [3]; -56.4% (active) in experiment [4]; 36.1% in experiment [5]; 77% in experiment [6]. For the same compound, the growth in [7] is 7.34% (active); in [8] it was -72.1% (active); in experiment [9], 21.9%; in experiment [10], 15.7%; in [11], -0.517% (active); in [12], -9.12% (active). The growth in experiment [13] is -57.4% (active); in experiment [14] it was -41.7% (active); in experiment [15], 11.7%; in experiment [16], -68.5% (active); in [17], -8.25% (active).
For `CCOC(=O)C1=C(C)Nc2nc3ccccc3n2C1c1ccccc1` (configuration not stated), the growth in [1] was 68.9%; in experiment [2], 97.4%; in experiment [3], 96.6%; in experiment [4], 104%; in experiment [5], 83.7%; in experiment [6] it was 113%. In addition, the growth in experiment [7] was 91.6%; in experiment [8], 90.9%; in experiment [9] it was 97.7%; in [10], 92%; in experiment [11], 95.5%; in [12] it was 101%. In addition, the growth in experiment [13] is 96.6%; in experiment [14] it was 87.8%; in experiment [15] it was 87.8%; in experiment [16], 69.1%; in experiment [17] it was 98.1%.
Take `Cn1cc(-c2nnc(N)nc2-c2cn(C)c3ccc(F)cc23)c2cc(F)ccc21`: the growth in [1] was 85.6%; in experiment [2], 106%; in experiment [3], 89.6%; in experiment [4], 103%; in experiment [5], 97.4%; in experiment [6], 112%. In addition, the growth in [7] is 101%; in experiment [8] it was 103%; in experiment [9], 90.8%; in experiment [10] it was 99.8%; in [11] it was 69.1%; in experiment [12], 99.8%. Moreover, the growth in [13] was 101%; in experiment [14], 102%; in experiment [15], 87.2%; in experiment [16], 92.7%; in experiment [17], 90.8%.
Regarding `O=C(NCCCNc1cc(-c2cn(-c3ccccc3)nc2-c2cccc(O)c2)ccn1)Nc1cccc(C(F)(F)F)c1`, the growth was 30.2% in experiment [1]; 4.35% (active) in experiment [2]; 56.1% in experiment [3]; 56% in [4]; 38.9% in experiment [5]; 57.5% in experiment [6]. The growth in experiment [7] was 44.2%; in experiment [8], 49.6%; in [9], 7.27% (active); in [10], 48.1%; in [11], 39.2%; in [12], 68.8%. For the same compound, the growth is 31.7% in experiment [13]; 12.4% in experiment [14]; 23.7% in [15]; 23.1% in experiment [16]; 10.7% in experiment [17].
`Oc1ccccc1-c1nnc(SCc2ccc(O)c3ncccc23)o1`: the growth in experiment [1] is 43.3%; in [2], 13.5%; in [3], 26.4%; in experiment [4] it was 68.4%; in [5] it was 35.9%; in experiment [6], 19.5%. In addition, the growth was 53% in experiment [7]; 29.7% in experiment [8]; 6.2% (active) in experiment [9]; 49% in experiment [10]; 11.6% in experiment [11]; 32.3% in experiment [12]. Further, the growth in [13] is 18.5%; in experiment [14] it was 28.2%; in experiment [15] it was 6.74% (active); in [16], 10.5%; in [18], 46%; in experiment [17] it was 29.3%.
Take `Oc1ccc(CSc2nnc(-c3ccc(Br)cc3)o2)c2cccnc12`: the growth in experiment [1] was 42.3%; in [2] it was 10.8%; in [3], 27.7%; in experiment [4], 89.6%; in experiment [5] it was 22%; in experiment [6], 50.2%. For the same compound, the growth in experiment [7] was 31.6%; in experiment [8], 27.4%; in experiment [9] it was -2.18% (active); in experiment [10] it was 13.4%; in [11], 28.5%; in experiment [12], 43%. In addition, the growth is 29.3% in experiment [13]; 17.7% in experiment [14]; 16% in [15]; 23% in experiment [16]; 44.9% in [18]; 19.1% in [17].
On to `CS(=O)(=O)c1ccc(-c2nn(-c3ccccc3)cc2/C=C/C(=O)c2ccc(Br)cc2)cc1`, for which the growth in experiment [1] was 59.6%; in [2] it was 32.8%; in experiment [3], 93.6%; in experiment [4], 101%; in experiment [5] it was 90.6%; in experiment [6] it was 107%. Besides, the growth in [7] was 95%; in [8], 70.3%; in experiment [9] it was 117%; in experiment [10], 85.2%; in experiment [11], 87.8%; in experiment [12], 105%. The growth in experiment [13] was 95.3%; in experiment [14] it was 86.9%; in experiment [16], 73.2%; in experiment [18] it was 105%; in [17], 80%.
With `COc1cc2cc(Oc3ccc(NC(=O)c4cccc(C(F)(F)F)c4)cc3)c(C)nc2cc1OCCN(C)C`, the growth in experiment [1] was 28.6%; in experiment [2], 73.1%; in experiment [3], 89.8%; in experiment [4], 103%; in experiment [5], 80.5%; in [6], 108%. The growth is 93.2% in [7]; 102% in experiment [8]; 74.8% in experiment [9]; 80.7% in [10]; 91.2% in experiment [11]; 101% in experiment [12]. In addition, the growth was 6.7% (active) in experiment [13]; 79.5% in [14]; 22.7% in experiment [15]; 61.2% in [16]; 80.3% in [18]; 76.9% in [17].
For the compound `Oc1ccccc1/C=N/Nc1nc(N/N=C/c2ccccc2O)nc(N2CCOCC2)n1`, the growth is 16% in experiment [1]; 53.6% in experiment [2]; 12.7% in experiment [3]; 37% in [4]; -11.7% (active) in [5]; 11.9% in experiment [6]. Further, the growth was 37% in experiment [7]; 33.6% in experiment [8]; 47% in experiment [9]; 22.9% in [10]; 46.1% in experiment [11]; 76.3% in [12]. Besides, the growth is 58.9% in experiment [13]; 38.5% in experiment [14]; 40% in experiment [15]; 19.2% in experiment [16]; 52.7% in experiment [17].
Take `CCOc1c(C#N)c(Nc2ccc(S(N)(=O)=O)cc2)c(C#N)c2nnc(C)n12`: the growth in experiment [1] was 100%; in experiment [2] it was 107%; in [3], 99.4%; in experiment [4], 107%; in experiment [5], 117%; in experiment [6] it was 102%. The growth in experiment [7] is 101%; in [8], 114%; in experiment [9] it was 102%; in experiment [10] it was 105%; in [11], 104%; in experiment [12], 97.6%. Also, the growth in [13] was 108%; in experiment [14], 108%; in experiment [15], 97.2%; in experiment [16] it was 116%; in [17], 103%.
On to `O=C(/C=C/c1cn(-c2ccccc2)nc1-c1ccc(Cl)cc1)c1cc2ccccc2oc1=O`, for which the growth was 45.2% in experiment [1]; 70.8% in experiment [2]; 52.8% in experiment [3]; 98% in experiment [4]; 57.2% in [5]; 92.7% in [6]. The growth in [7] is 35.4%; in experiment [8] it was 82.8%; in experiment [9] it was 66.5%; in [10], 71.9%; in experiment [11], 44.1%; in experiment [12] it was 92.5%. The growth was 57.6% in experiment [13]; 74% in experiment [14]; 33.9% in experiment [15]; 25.4% in experiment [16]; 102% in experiment [18]; 80.3% in experiment [17].

The values are drawn from PubChem BioAssay (NCI).
